Data: PubChem BioAssay (NCI)
About 83,000 compounds went through this panel and 20% of them were active in at least one assay; those are over-represented in the sample as a whole.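 Each cell line was grown in a 96-well plate and treated with one concentration of compound for 48 hours. Values below 10 were considered active.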 Values without a mark were called inactive. Active and inactive are the calls of the source.

system: SF-539 CNS; test: NCI-60 one-dose screen, 48 h (100 = growth as untreated, 0 = no growth, -100 = all killed); settings: 10 µM unless noted

SMILES	growth
Cc1ccc2c(n1)C(=O)C(Cl)=C(Nc1ccc(C#N)cc1)C2=O	100%
CC(C)(O)c1cncc(-c2ccc3ncc(C#N)c(N4CCc5cc(F)c(Cl)cc54)c3c2)c1	-15% (active)
O=c1c2ccccc2cc2n1CCN=C2c1ccccc1	98.6%
O=C(CN1CCN(c2cc(=O)[nH]c3ccc(F)cc23)CC1)N(c1ccccc1)c1ccccc1	101%
CCc1cc(OC(=O)N2CCC(N3CCCCC3)CC2)ccc1Nc1cc(-c2ccc(-n3cccn3)cc2)[nH]n1	-54.8% (active)
CCCC/C(=C\c1ccc(O)c(O)c1)C(=O)NC(Cc1ccccc1)C(=O)C(=O)NCCc1ccc(OC)cc1 (stereo not drawn)	91.6%
CN(C)c1ccc(-c2cc(-c3c[nH]c4ccccc34)nc(N)c2C#N)cc1	37.5%
COc1cc(C(=O)c2cc(C(C)=O)c3ccc(C)cn23)cc(OC)c1OC	34.7%
CCOC(=O)c1ccccc1NC1=C(Cl)C(=O)c2nc(C)ccc2C1=O	96.1%
CN(C)S(=O)(=O)c1ccc(-c2nc(C(Cl)Cl)nc3cc(-c4ccccc4)nn23)cc1	77.8%
CN1CCN(c2ccc(Nc3nc(NCCCNS(=O)(=O)c4ccc(Cl)cc4)c4sccc4n3)cc2)CC1	-85.3% (active)
O=C1[C@@H]2Cc3c([nH]c4ccccc34)[C@H](c3ccc(Cl)cc3)N2C(=O)CN1C1CCN(Cc2ccccc2)CC1	77.6%
CN1CCN(CCNc2nc(-c3cccc(NS(=O)(=O)c4cccc5c(N(C)C)cccc45)c3)cs2)CC1	68.1%
